Source: PubChem
AMPAR-TARP mod – modulates AMPAR-stargazin complexes; O88602+P19491; HEK293 GluA2+stargazin, membrane potential dye (FDSS), glutamate EC50; hits were called plate by plate, in both directions; calls only at 30 µM; 40,000 tested, 3.5% active;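 active means any of four per-well response measures lying three or more SD from its plate-wide compound average, in either direction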
GIRK2 act – Activators of human GIRK2-containing channels | P48051 | HEK293 GIRK2/NPY4 cells, thallium flux fluorescence | activation (% efficacy), % for hits at 75 µM | 34,000 tested, under 10 active | AID 1259324;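 active means primary screen hit, no activity in plain HEK293 cells, and in GIRK2-only cells above 5% efficacy rising with concentration; inactive means the rest, including fluorescent compounds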;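 further: efficacy is normalized control-subtracted fluorescence 15 s after thallium addition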
Target sequence (P48051 whole entry, looked up): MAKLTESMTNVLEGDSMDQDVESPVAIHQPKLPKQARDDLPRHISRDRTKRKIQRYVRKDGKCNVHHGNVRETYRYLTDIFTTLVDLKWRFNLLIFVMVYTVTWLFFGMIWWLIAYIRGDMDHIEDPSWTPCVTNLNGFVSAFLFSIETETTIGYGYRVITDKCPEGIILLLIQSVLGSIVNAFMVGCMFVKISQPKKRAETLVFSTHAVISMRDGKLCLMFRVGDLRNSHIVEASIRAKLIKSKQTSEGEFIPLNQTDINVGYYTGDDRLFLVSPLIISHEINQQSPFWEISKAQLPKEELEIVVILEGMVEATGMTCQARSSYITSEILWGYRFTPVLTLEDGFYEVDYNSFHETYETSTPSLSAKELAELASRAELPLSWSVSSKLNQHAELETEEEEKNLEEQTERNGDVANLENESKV
Starred values were filed as active, the others as inactive; i = inactive; · = no result given; + = active, no number; [ ] = another dose, or the depositor's remark. This is one part of a sample in which hits are shown more often than they occur.

SMILES	AMPAR-TARP mod	GIRK2 act
O=C(Nc1ccc2c(c1)CN(C(=O)c1cccs1)CC2)c1cnccn1	+	i
COc1cn(CC(=O)NC2CCCCC2)c(CSc2ccccc2)cc1=O	+	·
CCc1cc(S(=O)(=O)N2CCN=C2c2ccccc2)ccc1OC	+	i
CN(C)C(CNC(=O)Cc1cccc2ccccc12)c1ccc(F)cc1 (stereo unspecified)	i	·
O=C(NCc1ccsc1)c1ccc2c(c1)OCO2	i	i
O=C(CCCCn1c(=O)[nH]c2ccccc2c1=O)NC1CCCCC1	i	i
Cc1nc2ccccn2c1C(=O)NCC1CCN(S(=O)(=O)C2CC2)CC1	i	i
CSc1ccccc1NC(=O)C(=O)NCC1CCN(C2CCCC2)CC1	+	i
COC(=O)N1CCC(CNS(=O)(=O)c2ccc3c(c2)CCCC3)CC1	i	i
CNC(=O)Cc1ccc(NC(=O)c2ccc(-c3ccccc3)cc2)cc1	i	i
COCCN1CCC(CNC(=O)C(=O)NCc2cccs2)CC1	+	i
COc1ccc(C(=O)NCCOc2ccc3nnc(-c4ccccc4)n3n2)cc1	i	i
O=C(Nc1ccc2c(c1)OCO2)C1CCN(c2ccc(-c3ccc(Cl)cc3)nn2)CC1	+	i
CC(C(=O)Nc1ccc(Br)cc1)N1C(=O)c2ccccc2S1(=O)=O (stereo unspecified)	i	i
COc1ccc(C(=O)Nc2nnc(-c3ccncc3)o2)cc1OC	+	·
O=C(NCC(c1cccc2ccccc12)N1CCOCC1)c1ccc(Br)cc1 (stereo unspecified)	+	i
CCN(C(=O)Cn1cc(-c2ccc(C)cc2)c(N2CCOCC2)n1)c1cccc(C)c1	·	i
COc1ccc(S(=O)(=O)Nc2cccc(N3CCCC3=O)c2)cc1OC	i	i
CCCOC(=O)c1cc2cc(OC)ccc2oc1=O	i	i
Cn1nc(CNC(=O)c2ccccc2C(=O)c2ccccc2)c2ccccc2c1=O	i	i
Cc1ccc(-c2ccc(=O)n(CCNC(=O)NCc3ccccc3)n2)cc1	i	i
O=C(NCCc1csc2nc(-c3cccc(F)c3)nn12)c1ccno1	i	i
COc1ccc(S(=O)(=O)NCC(C)(O)C2CC2)cc1Cl (stereo unspecified)	i	i
O=C(CN1C(=O)c2ccccc2S1(=O)=O)Nc1nc2ccc([N+](=O)[O-])cc2s1	i	i
CS(=O)(=O)c1ccc(CC(=O)N2CCN(c3nc4c(Cl)cccc4s3)CC2)cc1	i	·
SMILES	AMPAR-TARP mod	GIRK2 act
Cc1ccc(-c2nnc(CN3CCN(Cc4ccccc4)CC3)o2)cc1	i	i
Cc1cccc(Nc2ccc(N3CCN(C(=O)c4c(F)cccc4F)CC3)nn2)n1	·	i
CCOC(=O)N1CCc2c(sc(NC(=O)c3cccs3)c2-c2nc3ccccc3s2)C1	i	·
C=CCNC(=O)CC1Nc2cc(C)c(C)cc2NC1=O (stereo unspecified)	·	i
Cc1cc(C)c(S(=O)(=O)Nc2ccc(F)cc2)c(C)c1N(C)S(C)(=O)=O	i	i
COc1ccccc1-c1cnn2c(Nc3ccccc3)cc(C)nc12	i	i
COc1ccccc1-c1c(C)oc2cc(OC(=O)N3CCOCC3)ccc2c1=O	i	·
CN1CCN(C(=O)CC23CC4CC(C2)CC(c2ccccc2)(C4)C3)CC1	i	i
O=C(Nc1ccc2c(c1)CN(S(=O)(=O)c1ccccc1)CC2)c1cnccn1	+	i
Cc1nnc(NC(=O)CCc2csc(NS(=O)(=O)c3ccccc3)n2)s1	+	i
C#CCn1c(=NC(C)=O)sc2cccc(F)c21	i	·
COCCn1c(=NC(=O)C2CCN(S(C)(=O)=O)CC2)sc2ccccc21	·	i
CCCc1c(C(=O)Nc2cc(OC)ccc2OC)nnn1-c1ccccc1	i	i
O=C(N1CCC(Cn2cccn2)CC1)C1(c2ccccc2)CCOCC1	+	i
CCN1CCN(c2nc3c(c(=O)[nH]c(=O)n3C)n2CCCOc2ccccc2)CC1	+	·
Cc1cc(C)c(S(=O)(=O)N2CCN(S(=O)(=O)N3CCCC3)CC2)c(C)c1	i	i
COc1cn(CC(=O)NC2CCCC2)c(CSc2ccc(C)cc2)cc1=O	i	i
COc1ccc(-c2ccc(=O)n(CCCNC(=O)Nc3cccc(OC)c3)n2)cc1	i	i
CC1=C(C(=O)Nc2ccccc2F)C(c2ccccc2Cl)NC(=S)N1 (stereo unspecified)	i	·
CCCc1c(C(=O)Nc2ccccc2F)nnn1-c1ccccc1	i	7.0%*[25 µM]
Cc1cccc(Nc2ccc(N3CCN(C(=O)Cc4c[nH]c5ccccc45)CC3)nn2)n1	+	i
CC(C)CCNC(=O)Cc1csc(Nc2cccc(Cl)c2)n1	i	i
